Many of the other results were omitted from the sample, so hits are more common in it than they were.
TbPYK inhibitor: T. brucei pyruvate kinase inhibition. AID 624173. Q57TT1. 0.12% of 410,000 active. TbPYK enzyme, Kinase-Glo Plus ATP luminescence, 45 min. Potency, µM (titrated, usually from 76.8 µM), usual class: inhibitors; further: nearly all actives have a fitted effect of over 50% in size
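Glycolytic pyruvate kinase of T. brucei was incubated with substrate, test compound and 130 uM ADP for 45 minutes at room temperature. Luminescent Kinase-Glo Plus signal was measured after 10 minutes.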
Shiga inhibitor: blocks Shiga toxin action in Vero cells; Vero cells, Shiga toxin protein synthesis inhibition reporter; 9.2% of 290,000 active; inhibition, % at 38.7 µM; AID 2315; in the data active means inhibition mostly above about 28%, no sharp cut-off; inactive means mostly below about 43%
CHX counter: counter-screen for Shiga toxin inhibitors: cycloheximide protein synthesis inhibition; cell reporter, cycloheximide protein synthesis inhibition counterscreen; AID 2314; 12% of 300,000 active; max response, %; in the data active means max response mostly above about 13%, no sharp cut-off; inactive means mostly below about 14%; further: read at 38.3 µM for the half of the compounds with a filed dose
RE007 growth inh: less growth of the S. pombe RE007 Vpr strain | S. pombe RE007 Vpr strain, BacTiter-Glo ATP luminescence, 24 h | Potency, µM (series often up to 92.2 µM), most hits filed as inhibitors | 0.21% of 360,000 active | AID 651644; active means well fitted falling curve with a large enough effect; inconclusive means small, poorly fitted or top-dose-only effect; inactive means no such curve, though single readings can be large or run the other way; further: nearly all actives have a fitted effect of over 50% in size
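Fission yeast strain RE007, carrying one chromosomally integrated HIV-1 vpr copy, was seeded at OD 0.01 in PMG+AL medium with 23 nL pinned compound. After 24 h at 30 °C and 99% humidity, viability was read by BacTiter-Glo luminescence.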
FBPA Giardia inh: blocks Giardia fructose-bisphosphate aldolase activity. 0.71% of 290,000 active. Potency, µM (titrated, usually from 59.6 µM), hits mostly inhibitors. purified Giardia FBPA. A8B2U2; further: nearly all actives have a fitted effect of over 55% in size
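40 nM FBPA preincubated 10 min at RT with compound (up to 57.5 uM final), then substrate plus GAPDH/TPI/NAD/arsenate coupling and diaphorase/resazurin added. Fluorescence read after 20 min at RT, 525/598 nm.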
LmPK inhibitor: LmPK (Leishmania mexicana) enzyme inhibition. purified LmPK, Kinase-Glo ATP luminescence, 1 h. Potency, µM (top dose mostly 57.5 µM), hits mostly inhibitors. 0.37% of 290,000 active. AID 1721
Target sequence (Q27686 whole entry, looked up): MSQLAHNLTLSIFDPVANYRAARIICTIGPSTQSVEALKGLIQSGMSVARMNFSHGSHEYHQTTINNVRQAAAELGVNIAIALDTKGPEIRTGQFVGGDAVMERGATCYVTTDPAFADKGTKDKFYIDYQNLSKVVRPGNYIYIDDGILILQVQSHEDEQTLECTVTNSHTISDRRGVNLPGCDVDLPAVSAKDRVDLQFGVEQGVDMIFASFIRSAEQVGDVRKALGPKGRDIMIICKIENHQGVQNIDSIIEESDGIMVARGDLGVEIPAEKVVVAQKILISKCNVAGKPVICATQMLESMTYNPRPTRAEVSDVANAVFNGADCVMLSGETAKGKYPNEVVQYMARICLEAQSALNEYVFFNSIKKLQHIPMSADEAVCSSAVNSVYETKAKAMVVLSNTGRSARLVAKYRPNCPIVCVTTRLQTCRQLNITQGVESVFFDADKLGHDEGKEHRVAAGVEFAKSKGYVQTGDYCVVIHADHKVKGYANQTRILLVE
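Pyruvate kinase activity monitored as ATP production (luciferase luminescence). Conditions: 0.1 nM enzyme, 0.5 mM PEP, 0.1 mM ADP, 1 h, RT; normalized against uninhibited and no-enzyme wells.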
Numbers stand for hits; 0 = inactive; ? = inconclusive; - = no result shown; [ ] = dose if it differs, or a comment. Unless noted, the call rests on the fitted dose curve; in most records, active means well fitted curve in the direction sought with a large enough effect; inconclusive means small, poorly fitted or top-dose-only effect, or another doubt; inactive means no such curve, though single readings can be large; an effect the other way counts as inactive or inconclusive.

SMILES | TbPYK inhibitor | Shiga inhibitor | CHX counter | RE007 growth inh | FBPA Giardia inh | LmPK inhibitor
CCS(=O)(=O)N1CC(=O)N(c2cccc(C)c2C)C(C)(C(=O)NC2CCCCC2)C1 (configuration not stated) | 0[15.4 µM] | - | - | - | - | -
COc1ccc(C(=O)NC(=S)NC(C)C)cc1Br | 0 | 65 | 23 | 0 | 0 | 0
Cc1nn(-c2ccccc2)c2sc(C(=O)O)cc12 | 0 | 0 | 0 | 0 | ? | 0
CCCOc1ccc(C(=O)CCC(=O)OCC(=O)N2CC(=O)Nc3ccccc32)cc1 | 0 | 0 | 32 | 0 | 0 | 0
Cc1ccc(NC(=O)C(CC(C)C)N2Cc3ccccc3C2=O)cc1F (configuration not stated) | 0 | - | - | - | - | -
Cn1c(=O)n(C)c2cc(NS(=O)(=O)c3ccc(C(C)(C)C)cc3)c(NCc3ccccc3)cc21 | 0 | - | - | - | - | -
Fc1cccc2sc(Nc3nnc(-c4ccco4)o3)nc12 | 0 | 171 | 40 | 0 | ? | 0
CN(C)c1ccc(C(=O)/C=C/c2ccccc2)cc1 | 0 | 105 | 44 | 0 | 0 | 0
Cc1cccc(/C=N\NC(=O)c2ccccc2-n2cccc2)c1 | 0 | 0 | 0 | 0 | 0 | 0
CC(C)OC(=O)c1c(NC(=O)c2cc3nc(-c4ccccc4)cc(C(F)(F)F)n3n2)sc2c1CCCC2 | 0 | - | - | - | - | -
CC12CCC=CC1C(c1ccc3ccccc3c1C=Cc1ccccc1)N(Cc1ccccc1)C2=O (configuration not stated) | - | 0 | 0 | - | 0 | -
CC1CCCN(C(=O)NC(=O)c2ccc(Cl)cc2)C1 (configuration not stated) | 0 | 0 | 0 | 0 | - | 0
COc1ccc(C(=O)N/C(=C\c2ccco2)C(=O)NCc2ccco2)cc1 | 0 | 0 | 0 | 0 | - | 0
CCOC(=O)c1csc(Nc2nc3ccc(F)cc3s2)n1 | 0 | 22.8 | 20.0 | ? | 0 | 0
Cc1cc(/C=N/NC(=O)C(=O)NCc2ccccn2)c(C)n1-c1ccccc1 | 0 | 46 | 28 | 0 | 0 | 0
CC(C)CCNC(=O)CN1C(=O)CSc2ccc(S(=O)(=O)N3CCCCC3)cc21 | 0 | - | - | - | - | -
CN(C)c1ccc(/C=N/Nc2nncc3ccccc23)cc1 | 0 | 109 | 28 | 0 | 0 | 0
CC1(C)COC(c2ccccc2Cl)OC1 | 0 | - | - | 0 | - | -
CCOc1ccc(CC(=O)NC2CC(=O)N(c3cccc(F)c3)C2)cc1 (configuration not stated) | 0 | - | - | - | - | -
O=C(Nc1ccccc1)C1=C[C@H](c2ccc3c(c2)OCO3)C[C@H](OCCCCO)O1 | 0 | 117.1 | 47.3 | 0 | 0 | 0
Cc1nn(-c2ccccc2)c2sc(C(=O)N(CC(=O)NC(C)(C)C)Cc3ccco3)cc12 | 0 | 0 | 19 | 0 | 0 | 0
CN(C)c1ccc(CNC(=O)c2cnc3sc(N4CCCCCC4)nn3c2=O)cc1 | 0 | - | - | - | - | -
CCOc1ccc(NC(=O)C(C)Sc2nc3ncccc3o2)cc1 (configuration not stated) | 0 | - | - | - | - | -
CN1C(=O)C(Cl)(Cl)C(=O)c2ccccc21 | 14µM | 0 | 18 | 0 | 5µM | 0
CCC1CCCCN1CCCNC(=O)c1ccc2c(c1)N(Cc1cccc(C)c1)C(=O)c1ccccc1S2(=O)=O (configuration not stated) | 0 | - | - | - | - | -
SMILES | TbPYK inhibitor | Shiga inhibitor | CHX counter | RE007 growth inh | FBPA Giardia inh | LmPK inhibitor
Cc1ncsc1CCOC(=O)c1ccc(Cl)cc1 | 0 | 69.1 | 35.1 | 0 | 0 | 0
Cc1c(Cl)sn(-c2ccc(Cl)cc2)c1=O | 4.5µM | 92 | 35 | 1µM | 0 | 0
COc1ccc(OC)c(NC(=O)CC2SC(=Nc3ccc(F)cc3)N(CCC3=CCCCC3)C2=O)c1 (configuration not stated) | 0 | 0 | 13 | 0 | 0 | 0
C/C=C(/C)C(=O)O[C@H]1C[C@@]2(C)O[C@H]2[C@@H](OC(C)=O)C2(C)CC[C@@](O)(C(C)C)C12 (some centres not stated) | - | 0 | 0 | - | 0 | -
CO[C@H]1OC2O[C@@]3(C)CC[C@H]4[C@H](C)CC[C@@H]([C@H]1C)[C@@]24OO3 (some centres not stated) | 0 | - | - | - | - | -
CCOc1ccc(NC(=O)C(C)Oc2ccccc2C(=O)Nc2ccc(C)c(Cl)c2)cc1 (configuration not stated) | 0 | 111.5 | 21.7 | 0 | 0 | 0
Cc1ccc(N=Nc2c(C)[nH]n(C(N)=S)c2=O)cc1C | 0 | 158 | 26 | 0 | 0 | 0
CC(C)OP(=O)(OC(C)C)C(Nc1ccccc1)c1cccc2c1OCO2 (configuration not stated) | 0 | 0 | 23 | 0 | 0 | 0
CCOc1ccc(NC(=O)c2nn(C)c3c2COc2ccccc2-3)cc1 | 0 | - | - | - | - | -
Cc1ccc(C2NC(=O)c3c(sc4c3CCN(C)C4)N2)o1 (configuration not stated) | 0 | 0 | 0 | 0 | ? | 0
Cc1ccccc1NC(=S)c1ccc2ccccc2n1 | 0 | 96.6 | 47.7 | 0 | 0 | 0
CCc1nc(NCc2ccccn2)c2oc3ccccc3c2n1 | 0 | 0 | 0 | 0 | 0 | 0
CC(C)N1CCN(Cc2ccc(OCc3ccccc3)cc2)CC1CCO (configuration not stated) | 0 | 0 | 0 | 0 | 0 | 0
Cc1ccc(OCc2nc3ccccc3n2CCOc2ccc(Cl)cc2)cc1 | 0 | - | - | - | - | -
CCCn1c(-c2ccc(F)cc2)nc2c(N3CCN(C)CC3)nc(C)nc21 | - | - | - | - | 0 | -
Nc1n[nH]c(N)c1N=Nc1ccc2c(c1)OCO2 | 0 | 97 | 36 | 0 | 0 | 0
Cc1ccc(C(=O)NCC(=O)N2CCCCCC2)cc1 | 0 | 45.9 | 50.5 | 0 | 0 | 0
O=C(CN1C(=O)CSc2ccc(S(=O)(=O)N3CCCCC3)cc21)NCc1ccc(F)cc1Cl | 0 | - | - | - | - | -
CC1(CN2CCC(n3c(=O)[nH]c4ccccc43)CC2)OCc2ccccc2-n2cccc21 (configuration not stated) | 0 | 0 | 0 | - | 0 | -
Cc1ccc(C(=O)Nc2cc3[nH]c(=O)oc3cc2C)cc1 | 0 | 24 | 0 | 0 | 0 | 0
COc1ccc(OC)c(NCc2cccn2-c2nnc(N3CCC(C)CC3)s2)c1 | 0 | 69 | 31 | - | - | -
COc1ccc(NC(=O)CSc2nc3c(c(=O)[nH]2)CCC3)cc1 | 0 | - | - | - | - | -
O=c1c2cc(-c3ccccc3)sc2nc2n1CCC2 | - | 102.6 | 47.0 | - | 0 | 0
Cc1cccc(C)c1NC(=O)CN1C(=O)c2cccc3cccc1c23 | 0 | - | - | - | - | -
CCOC(=O)c1cc2cc(OC)ccc2[nH]1 | 0 | 110.3 | 49.1 | ? | 0 | 0
N#CC1=C(N)N2C(=C(C#N)C13CCCC3)Nc1ccccc12 | 0 | 51 | 8.8 | 0 | 0 | 0
O=C(CNC(=O)c1cccc(F)c1)OCC(=O)N1CCCCC1 | 0 | 51.1 | 34.9 | 0 | 0 | 0
COc1ccccc1Cn1c(CNS(=O)(=O)c2ccccc2Cl)nc2cccnc21 | 0 | - | - | - | - | -
O=C(CSC1=NS(=O)(=O)c2ccccc2N1)NCCc1ccccc1 | 0 | - | - | 0 | - | -

Screening results: PubChem BioAssay, National Center for Advancing Translational Sciences (NCATS)
